Bioassay records: PubChem BioAssay, National Center for Advancing Translational Sciences (NCATS)
Compounds with a hit are over-represented: about 10% of the library has one in this group of screens.
ALOX12 inhib: inhibitors of human 12-lipoxygenase (ALOX12). P18054. purified 12-hLO, xylenol orange hydroperoxide absorbance. Potency, µM (top dose mostly 57.1 µM), for inactives: top-dose activity change, negative = inhibition, most hits filed as inhibitors. hit rate 0.12% among 150,000. AID 1452; further: potency means the concentration at half of the fitted maximal effect; nearly all actives have a fitted effect of over 55% in size
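Hydroperoxide output read as Fe(III)-xylenol orange absorbance, 573-to-405 nm ratio, after 30 min reaction with 40 uM arachidonic acid. Enzyme: 150 nM purified human 12hLO, 15 min compound preincubation; 25 mM Hepes pH 7.0, room temperature.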
ALDH1A1 block: inhibitors of human aldehyde dehydrogenase 1A1 | P00352 | Purified ALDH1A1, NADH fluorescence, propionaldehyde substrate | Potency, µM (doses to about 75.3 µM), inactives show at the highest dose activity, negative = inhibition, usual class: inhibitors | hit rate 7.3% among 220,000; active means well fitted inhibition curve with a large enough effect, not every such curve was filed as active; inconclusive means small, poorly fitted or top-dose-only effect, or another doubt; inactive means no such curve, though single readings can be large or run the other way;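 further: potency means the concentration at half of the fitted maximal effect; plate controls were no enzyme wells and a reference inhibitor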
Target sequence (P00352 whole entry, looked up): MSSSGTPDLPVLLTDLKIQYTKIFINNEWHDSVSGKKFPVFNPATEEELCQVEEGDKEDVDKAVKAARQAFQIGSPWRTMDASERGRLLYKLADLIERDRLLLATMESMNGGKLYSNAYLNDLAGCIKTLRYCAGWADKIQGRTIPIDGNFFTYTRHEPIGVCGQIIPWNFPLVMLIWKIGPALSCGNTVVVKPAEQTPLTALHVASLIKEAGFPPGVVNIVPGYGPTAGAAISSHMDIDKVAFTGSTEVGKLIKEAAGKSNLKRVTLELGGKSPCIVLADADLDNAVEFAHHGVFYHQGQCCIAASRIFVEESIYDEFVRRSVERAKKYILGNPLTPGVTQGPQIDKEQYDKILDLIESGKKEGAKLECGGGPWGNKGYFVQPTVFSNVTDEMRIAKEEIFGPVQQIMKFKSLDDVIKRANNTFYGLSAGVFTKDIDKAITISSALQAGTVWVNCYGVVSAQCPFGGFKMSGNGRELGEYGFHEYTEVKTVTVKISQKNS
PNC inhibitor: blocks assembly of the perinucleolar compartment. PC3M PTB-GFP, PNC prevalence imaging, 16 h; stronger effect = lower value. activity change (PNC), negative = inhibition, % at 10 µM. hit rate 3.1% among 140,000. AID 2417;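 active means readout at or below -70, meaning at least 70% loss of cells showing the perinucleolar compartment, a nuclear body marking cancer cells; inconclusive means readout between -30 and a set limit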;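 further: plate controls were DMSO wells for no effect and camptothecin positive control wells for full effect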
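PC3M cells stably expressing PTB-GFP, 750–1000 cells/well, treated 16 h at 37 °C with compound (23 nl of library stock), in duplicate. After paraformaldehyde fixation and Hoechst stain, imaged at 20x; PNC prevalence scored by image analysis.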
HPGD block: inhibitors of human 15-hydroxyprostaglandin dehydrogenase (HPGD); hit rate 4.3% among 150,000; purified HPGD, NADH fluorescence kinetic, PGE2 substrate; Potency, µM, without a hit: at the highest dose activity change, negative = inhibition, hits mostly inhibitors; AID 894; active means well fitted inhibition curve with a large enough effect, not every such curve was filed as active; inconclusive means small, poorly fitted or top-dose-only effect, or another doubt; inactive means no such curve, though single readings can be large or run the other way; further: potency means the concentration at half of the fitted maximal effect
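20 nM HPGD preincubated 15 min at room temperature with compound in 50 mM Tris-HCl pH 8, 0.01% Tween 20. Started with 1 mM NAD+ and 30 uM prostaglandin E2; NADH fluorescence (360/450 nm) read 5 times over 30-s intervals, last minus first.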
aGal spleen mod: inhibits or activates alpha-galactosidase in human spleen homogenate; hit rate 0.008% among 240,000; P06280; human spleen homogenate, 4MU-alpha-Gal fluorescence, 40 min; Potency, µM (series often up to 80 µM), without a hit: at the highest dose activity change, negative = inhibition, hits mostly inhibitors;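 further: potency means the concentration at half of the fitted maximal effect; 0% = enzyme with vehicle and -100% = no enzyme basal signal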
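Inhibition or activation of alpha-galactosidase in human spleen homogenate is scored by 4-MU fluorescence after 40 min at 37C, pH 5.0, with 1 mM substrate. AC50s come from concentration-response fitted to the Hill equation.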
GLA inh pH 4.5: inhibitors of human alpha-galactosidase A at pH 4.5; P06280; 230,000 tested, under 10 active; AID 1467; purified enzyme, 4-MU-alpha-Gal fluorescence, pH 4.5; activity change, negative = inhibition, % at 105 µM;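 further: 0% = full activity with enzyme and -100% = basal without enzyme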
The depositor's hits bear a star; [ ] = dose if it differs, or a comment. Unless noted, the call rests on the fitted dose curve; in most records, active means well fitted curve in the direction sought with a large enough effect; inconclusive means small, poorly fitted or top-dose-only effect, or another doubt; inactive means no such curve, though single readings can be large; an effect the other way counts as inactive or inconclusive. Unless noted, on the % scale 0 is the no-effect control and ±100 the full control effect.

What do the screens show for `CN(NC(=O)/C=C/C(=O)O)c1ncc(C(F)(F)F)cc1Cl`?
ALDH1A1 block: 2.8µM*; aGal spleen mod: 3%; GLA inh pH 4.5: 2

Results for CN(C)c1ncc2nc(-c3ccc(F)cc3)c(=O)n(C3CC3)c2n1 ?
ALOX12 inhib: -2%; ALDH1A1 block: inconclusive; HPGD block: inconclusive; aGal spleen mod: 1%

How did CC(C(=O)NC1CCCc2ccccc21)N1CCN(c2ccc(F)cc2)CC1 (stereo not drawn) do in these assays?
ALOX12 inhib: -1%; ALDH1A1 block: -1%; PNC inhibitor: -4; aGal spleen mod: -2%; GLA inh pH 4.5: -9

How did O=C1OC(Cc2ccccn2)C(O)=C1C1=NCCCN1 (stereo not drawn) do in these assays?
ALOX12 inhib: -2%; ALDH1A1 block: -2%; PNC inhibitor: -83*; HPGD block: -4%; aGal spleen mod: 7%; GLA inh pH 4.5: 8

How did OC(COc1ccccc1)CN1CCOCC1 (stereo not drawn) do in these assays?
ALOX12 inhib: 2%; ALDH1A1 block: 10%; PNC inhibitor: -100*; HPGD block: -14%; aGal spleen mod: 4%; GLA inh pH 4.5: 3

Results for O=S(=O)(c1ccc(C2=CSC3=NCCN23)cc1)N1CCOCC1 ?
ALOX12 inhib: -5%; ALDH1A1 block: 16µM*; PNC inhibitor: -8; HPGD block: inconclusive; aGal spleen mod: 9%; GLA inh pH 4.5: -22

How did O=C(NCC(c1cccnc1)N1CCN(c2ccc(F)cc2)CC1)c1ccc(F)cc1 (stereo not drawn) do in these assays?
ALOX12 inhib: -7%; ALDH1A1 block: 32µM*; PNC inhibitor: -21; HPGD block: -12%; aGal spleen mod: -3%; GLA inh pH 4.5: 9

How did Cc1ccc(Cl)cc1NC(=O)COC(=O)c1ccc(COc2ccc3c(C)cc(=O)oc3c2)cc1 do in these assays?
ALOX12 inhib: -4%; ALDH1A1 block: inconclusive; PNC inhibitor: -113*; HPGD block: inconclusive; aGal spleen mod: -5%; GLA inh pH 4.5: 0

What do the screens show for `O=S(=O)(c1cccs1)N1CCN(CC(O)COC2CCCc3ccccc32)CC1` (stereo not drawn)?
ALOX12 inhib: -4%; ALDH1A1 block: inconclusive; PNC inhibitor: 9; HPGD block: -16%; aGal spleen mod: -10%; GLA inh pH 4.5: 4

Results for CN1CCN(C(=O)c2ccc(C3SCC(=O)N3Cc3ccco3)cc2)CC1 (stereo not drawn) ?
ALOX12 inhib: 3%; ALDH1A1 block: inconclusive; PNC inhibitor: inconclusive; HPGD block: 13µM*; aGal spleen mod: 8%; GLA inh pH 4.5: -22

How did COc1ccc([N+](=O)[O-])cc1C(=O)Nc1ccc(OCC(=O)N2CCOCC2)cc1 do in these assays?
ALOX12 inhib: 8%; ALDH1A1 block: inconclusive; PNC inhibitor: 17; HPGD block: -15%; aGal spleen mod: 7%; GLA inh pH 4.5: -6

What do the screens show for `O=C(CN1CCCc2ccccc21)NC(=O)NC1CCCCC1`?
ALDH1A1 block: inconclusive; aGal spleen mod: -12%; GLA inh pH 4.5: 9

How did CC(=O)Nc1ccc(S(=O)(=O)N2CCN(CC3CC4C=CC3C4)CC2)cc1 (stereo not drawn) do in these assays?
ALDH1A1 block: 4.5µM*; aGal spleen mod: 7%; GLA inh pH 4.5: 3

What do the screens show for `CC(C)N(CC(=O)O)CC(=O)O`?
ALOX12 inhib: 0%[11.4 µM]; ALDH1A1 block: inconclusive; HPGD block: 2%

Results for N#Cc1ccccc1Cn1c(=O)n(Cc2ccc(C(=O)NCc3ccco3)cc2)c(=O)c2sccc21 ?
ALOX12 inhib: -1%; ALDH1A1 block: 25µM*; PNC inhibitor: 97; HPGD block: -7%; aGal spleen mod: 3%; GLA inh pH 4.5: -7

Results for O=C(O)c1cn[nH]c1-c1cccc([N+](=O)[O-])c1 ?
ALDH1A1 block: 10%; aGal spleen mod: -2%; GLA inh pH 4.5: 1

Results for Cc1cccc(NC(=S)NCc2cccs2)c1 ?
ALDH1A1 block: -2%; aGal spleen mod: 13%; GLA inh pH 4.5: -11

What do the screens show for `COc1ccc(NCc2nc3ccccc3n2CCOc2ccc(C)cc2)cc1`?
ALOX12 inhib: -4%; ALDH1A1 block: -12%; PNC inhibitor: -113*; HPGD block: -17%; aGal spleen mod: -5%; GLA inh pH 4.5: -16
